Assay [1] can be described thus: small molecules captured by biotinylated probe aFSTL3 – biochemical, small-molecule microarray, fluorescence 635/667, stem cell growth factor project, primary screen (AID 1064).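 Further: measures binding of the biotinylated anti-FSTL3 antibody to printed compounds.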 The note with it: higher = more signal.
A short description of assay [2]: binders from COS7 lysate, DM2A8 probe, primary screen, torsin A project, cell lysate, small-molecule microarray, fluorescence 635/667 (AID 1065). Particulars: higher = more signal, COS7 lysate expressing mutant human TOR1A.
The nature of assay [3]: small molecules captured by biotinylated probe aFGF2 – biochemical, small-molecule microarray, fluorescence 635/667, stem cell growth factor project, primary screen (AID 1067).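 Further: measures binding of biotinylated aFGF2 protein to printed compounds on slides; z-score merges feature fluorescence and signal-to-noise across triplicate slides.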 The note with it: higher = more signal.
Assay [4] in a line: small molecules captured by biotinylated probe aFGF10 – biochemical, small-molecule microarray, fluorescence 635/667, stem cell growth factor project, primary screen (AID 1071).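 Further: score merges 667 nm spot intensity and signal to noise from triplicate slides.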 The note with it: higher = more signal.
For assay [5], the target named is Neurogenic locus notch homolog protein 2 (Homo sapiens) (UniProt Q04721). Description: small molecules binding Notch2 protein – biochemical, small-molecule microarray, 635 nm fluorescence, stem cell growth factors, primary screen (AID 1073). Particulars: higher = more signal.
Sequence of Neurogenic locus notch homolog protein 2 (Homo sapiens) (Q04721 whole entry, looked up, canonical isoform): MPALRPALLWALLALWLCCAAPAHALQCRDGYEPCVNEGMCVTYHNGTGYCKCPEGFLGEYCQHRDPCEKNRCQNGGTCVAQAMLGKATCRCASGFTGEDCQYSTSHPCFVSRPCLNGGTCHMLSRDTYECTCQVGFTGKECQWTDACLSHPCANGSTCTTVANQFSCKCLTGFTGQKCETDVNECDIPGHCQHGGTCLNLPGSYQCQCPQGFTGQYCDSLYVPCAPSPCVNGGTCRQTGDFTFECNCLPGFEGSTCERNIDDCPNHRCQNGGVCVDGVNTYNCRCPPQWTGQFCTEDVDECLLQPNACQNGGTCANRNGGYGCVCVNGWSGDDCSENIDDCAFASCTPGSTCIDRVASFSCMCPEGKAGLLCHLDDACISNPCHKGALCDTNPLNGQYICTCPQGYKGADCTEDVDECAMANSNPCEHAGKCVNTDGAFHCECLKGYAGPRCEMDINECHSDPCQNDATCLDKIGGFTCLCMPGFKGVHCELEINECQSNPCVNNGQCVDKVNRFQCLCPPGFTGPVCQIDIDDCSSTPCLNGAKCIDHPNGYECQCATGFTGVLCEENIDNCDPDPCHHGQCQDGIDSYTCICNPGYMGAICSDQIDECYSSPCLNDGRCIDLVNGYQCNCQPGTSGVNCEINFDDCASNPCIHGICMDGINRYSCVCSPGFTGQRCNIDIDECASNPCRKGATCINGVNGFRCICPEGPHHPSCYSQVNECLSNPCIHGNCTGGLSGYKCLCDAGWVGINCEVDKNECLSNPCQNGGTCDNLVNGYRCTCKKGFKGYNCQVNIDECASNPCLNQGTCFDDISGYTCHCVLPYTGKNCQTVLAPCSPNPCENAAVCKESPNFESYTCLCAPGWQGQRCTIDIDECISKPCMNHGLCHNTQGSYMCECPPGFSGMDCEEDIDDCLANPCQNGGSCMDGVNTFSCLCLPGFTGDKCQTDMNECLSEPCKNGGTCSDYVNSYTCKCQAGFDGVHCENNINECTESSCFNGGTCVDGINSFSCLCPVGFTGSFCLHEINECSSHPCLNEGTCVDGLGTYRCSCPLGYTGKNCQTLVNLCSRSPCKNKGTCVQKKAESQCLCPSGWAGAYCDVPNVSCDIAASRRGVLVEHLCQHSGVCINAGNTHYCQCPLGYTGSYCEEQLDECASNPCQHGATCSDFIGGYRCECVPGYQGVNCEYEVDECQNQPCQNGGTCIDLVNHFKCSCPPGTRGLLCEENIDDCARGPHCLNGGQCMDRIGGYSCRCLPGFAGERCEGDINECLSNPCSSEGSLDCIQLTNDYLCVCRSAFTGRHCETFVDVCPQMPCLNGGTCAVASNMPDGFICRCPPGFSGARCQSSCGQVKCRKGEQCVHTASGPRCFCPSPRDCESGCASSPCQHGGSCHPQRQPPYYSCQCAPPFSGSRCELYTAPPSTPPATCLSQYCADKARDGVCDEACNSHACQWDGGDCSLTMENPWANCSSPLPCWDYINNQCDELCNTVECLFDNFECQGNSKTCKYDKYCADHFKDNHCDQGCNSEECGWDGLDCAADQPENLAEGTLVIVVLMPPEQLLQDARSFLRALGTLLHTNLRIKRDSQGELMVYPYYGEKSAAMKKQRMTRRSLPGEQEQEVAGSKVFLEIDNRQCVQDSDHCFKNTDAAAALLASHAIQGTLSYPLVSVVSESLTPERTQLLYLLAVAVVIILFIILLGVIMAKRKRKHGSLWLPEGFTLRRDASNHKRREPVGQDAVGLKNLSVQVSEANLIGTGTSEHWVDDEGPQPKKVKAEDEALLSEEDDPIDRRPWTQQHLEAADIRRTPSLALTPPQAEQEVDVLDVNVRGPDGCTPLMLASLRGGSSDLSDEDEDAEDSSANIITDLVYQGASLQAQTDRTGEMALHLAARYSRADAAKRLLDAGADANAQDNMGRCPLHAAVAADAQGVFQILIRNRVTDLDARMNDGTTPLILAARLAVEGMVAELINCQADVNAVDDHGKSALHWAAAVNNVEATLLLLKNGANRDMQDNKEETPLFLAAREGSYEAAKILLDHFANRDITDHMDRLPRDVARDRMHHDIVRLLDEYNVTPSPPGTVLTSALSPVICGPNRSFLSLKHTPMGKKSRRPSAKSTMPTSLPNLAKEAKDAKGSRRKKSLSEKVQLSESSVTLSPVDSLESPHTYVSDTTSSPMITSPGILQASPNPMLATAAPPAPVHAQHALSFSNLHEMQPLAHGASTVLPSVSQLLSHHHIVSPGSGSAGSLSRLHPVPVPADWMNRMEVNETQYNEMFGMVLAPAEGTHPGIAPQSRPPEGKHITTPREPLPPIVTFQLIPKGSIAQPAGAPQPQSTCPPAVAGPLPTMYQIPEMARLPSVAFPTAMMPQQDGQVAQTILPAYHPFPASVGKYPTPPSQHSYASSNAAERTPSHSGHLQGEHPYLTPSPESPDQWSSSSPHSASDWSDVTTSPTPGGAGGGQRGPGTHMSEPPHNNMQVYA
Assay [6] deals with Pro-neuregulin-1, membrane-bound isoform (Homo sapiens) (UniProt Q02297). Kind of assay: small molecules binding neuregulin-1 protein – biochemical, small-molecule microarray, fluorescence 635/667, psychiatric disease protein project, primary screen (AID 1075).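 Further: score combines 667 nm spot fluorescence with signal to noise.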 Particulars: NRG1 binding, 635 nm fluorescence, higher = more signal.
Sequence of Pro-neuregulin-1, membrane-bound isoform (Homo sapiens) (Q02297 whole entry, looked up, the tested form may be a part, canonical isoform): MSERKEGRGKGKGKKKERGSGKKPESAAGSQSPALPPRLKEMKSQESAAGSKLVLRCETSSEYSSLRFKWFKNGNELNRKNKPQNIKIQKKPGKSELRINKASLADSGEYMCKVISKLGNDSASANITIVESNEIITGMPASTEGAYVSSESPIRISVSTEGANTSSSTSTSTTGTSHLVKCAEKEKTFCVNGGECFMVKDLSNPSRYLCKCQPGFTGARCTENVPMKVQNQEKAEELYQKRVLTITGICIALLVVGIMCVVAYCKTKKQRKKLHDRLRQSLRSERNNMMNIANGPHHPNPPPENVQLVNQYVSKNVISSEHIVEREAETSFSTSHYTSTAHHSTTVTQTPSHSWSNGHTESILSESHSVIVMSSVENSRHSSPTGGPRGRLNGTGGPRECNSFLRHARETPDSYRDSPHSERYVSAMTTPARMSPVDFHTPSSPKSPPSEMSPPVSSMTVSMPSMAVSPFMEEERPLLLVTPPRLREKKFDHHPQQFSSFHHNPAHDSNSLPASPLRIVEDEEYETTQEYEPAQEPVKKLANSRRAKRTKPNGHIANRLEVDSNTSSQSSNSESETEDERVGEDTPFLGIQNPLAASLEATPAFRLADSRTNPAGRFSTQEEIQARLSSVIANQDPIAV
In assay [7] the test system is Neuregulin-1 EGF-like domain. Kind of assay: small molecules binding NRG1 EGF domain – biochemical, small-molecule microarray, 635 nm fluorescence, primary screen (AID 1081).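 Further: binding of the protein to compounds printed on small-molecule microarray slides.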 The note with it: higher = more signal.
The nature of assay [8]: FRG1 expression reporter modulators in myotubes – cell-based, C2C12 myotubes, firefly/Renilla luciferase, luminescence, FRG1 inhibition for FSHD, primary screen (AID 1084). The note with it: FRG1 promoter luciferase, higher = more signal, called active from +8 up or from −8 down.
Assay [9] can be described thus: small molecules captured by biotinylated probe aFST – biochemical, small-molecule microarray, fluorescence 635/667, stem cell growth factor project, primary screen (AID 1086).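 Further: score merges 667 nm fluorescence with signal-to-noise of each printed compound spot.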 The note with it: higher = more signal.
Assay [10] in a line: binders of probe aHhip on microarray, primary screen, stem cell growth factor project, biochemical, small-molecule microarray, fluorescence 635/667 (AID 1087).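 Further: score merges spot fluorescence at 667nm with spot signal to noise ratio.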 Particulars: higher = more signal.
For assay [11], the system named is PRMT1 (protein arginine N-methyltransferase 1). Kind of assay: small molecules binding arginine methyltransferase PRMT1 – biochemical, small-molecule microarray, 635 nm fluorescence, primary screen (AID 1088).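 Further: binding of Prmt1 protein to compounds spotted on small-molecule microarray slides.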 Particulars: higher = more signal.
Assay [12] in a line: growth effects on S. cerevisiae YJM789 – YJM789 clinical isolate, OD600, 24 h, basal, primary screen (AID 1089).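 Further: growth of clinical yeast isolate S. cerevisiae YJM 789 seeded 1000 cells per well; test concentration not given here.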 The note with it: higher = more signal, called active from +8 up or from −8 down.
Assay [13] in a line: S. pombe growth modifiers, basal conditions – strain 972, OD600, 24 h, no modulator, primary screen (AID 1090).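 Further: basal condition with compound alone and no growth modifier present; test concentration not given here.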 The note with it: S. pombe 972 growth, higher = more signal, called active from +8 up or from −8 down.
Assay [14] is described as follows: budding yeast growth modifiers under rapamycin – strain BY4716, OD600, 96 h, primary screen (AID 1091). Further: test concentration not given here. Particulars: S. cerevisiae BY4716 + rapamycin, higher = more signal, called active from +8 up or from −8 down.
Assay [15] deals with Torsin-1A-interacting protein 2 (Homo sapiens) (UniProt Q8NFQ8). Kind of assay: small molecules binding lysate-expressed LULL1 – cell lysate, human LULL1 lysate, 635/667 nm fluorescence, primary screen (AID 1092).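 Further: probe is lysate of COS7 cells overexpressing human LULL1; score merges per-feature 667 nm fluorescence with signal-to-noise.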 The note with it: small-molecule microarray, hLULL1 lysate binding, 635 nm fluorescence; higher = more signal.
Sequence of Torsin-1A-interacting protein 2 (Homo sapiens) (Q8NFQ8 whole entry, looked up): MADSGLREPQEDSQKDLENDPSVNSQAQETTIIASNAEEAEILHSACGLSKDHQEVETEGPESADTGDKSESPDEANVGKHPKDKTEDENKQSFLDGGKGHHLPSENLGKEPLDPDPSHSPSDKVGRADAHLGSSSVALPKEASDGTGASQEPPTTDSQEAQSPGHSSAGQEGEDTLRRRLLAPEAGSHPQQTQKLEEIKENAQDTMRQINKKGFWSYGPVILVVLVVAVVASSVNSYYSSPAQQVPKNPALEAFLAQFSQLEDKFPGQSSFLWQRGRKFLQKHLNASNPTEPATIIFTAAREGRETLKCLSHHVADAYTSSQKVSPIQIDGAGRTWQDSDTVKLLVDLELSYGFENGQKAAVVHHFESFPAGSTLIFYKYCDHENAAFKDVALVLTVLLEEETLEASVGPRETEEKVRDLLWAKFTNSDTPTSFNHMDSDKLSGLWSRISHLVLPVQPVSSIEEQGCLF
The nature of assay [16]: optical density change of DRC41 E. coli – strain DRC41, OD650, 24 h, E. coli filamentation project, primary screen (AID 1093).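 Further: MC1000 strain lacking acrAB efflux and sulA so SOS filamentation is blocked; test concentration not given here.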 The note with it: E. coli DRC41 growth, higher = more signal, called active from +8 up or from −8 down.
The nature of assay [17]: probe aLefty2 binding to arrayed compounds – biochemical, biotinylated probe, 635/667 nm fluorescence, primary screen (AID 1094).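 Further: score merges spot fluorescence near 667 nm with spot signal-to-noise ratio.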 The note with it: small-molecule microarray, higher = more signal.
Assay [18] deals with Noggin (protein binding on small-molecule microarray). Description: small molecules binding Noggin protein – biochemical, 635/667 nm fluorescence, primary screen (AID 1095).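 Further: score merges 667 nm feature fluorescence with signal to noise over triplicate slides.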 The note with it: 635 nm fluorescence, higher = more signal.
Assay [19] has as its target Neurogenic locus notch homolog protein 3 (Homo sapiens) (UniProt Q9UM47). Description: small molecules binding NOTCH3 protein – biochemical, 635/667 nm fluorescence, primary screen (AID 1096). The note with it: small-molecule microarray, 635 nm fluorescence, higher = more signal.
The nature of assay [20]: probe aEGFR binding to arrayed compounds – biochemical, biotinylated probe, 635/667 nm fluorescence, primary screen (AID 1097).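 Further: probe is a biotinylated anti-EGFR antibody binding compounds printed on slides; score combines fluorescence near 667 nm and signal to noise of each spot.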 Particulars: small-molecule microarray, higher = more signal.

SMILES strings stand for the structures. Activity calls are given as the source filed them.

In the case of `CN(C)CCCC[C@@H]1NC(=O)[C@H]2C[C@@H](C(=O)NCCCCCNC(=O)CS)[C@@H](c3ccc(O)cc3)N2C1=O`, the composite z-score in [1] is 0.594; in [2] it was -0.149; in assay [3], -0.203; in assay [4] it was -0.122; in [5], -1.21; in assay [6] it was 0.356. For the same molecule, the composite z-score in assay [7] is -0.458; in [9] it was -0.576; in assay [10] it was -0.134; in [11], -0.97; in assay [15], 0.134; in assay [17] it was 0.0601. Also, the results for the composite z-score in [18], in assay [19] and in assay [20] were -0.673, -0.0464 and -0.167, respectively. Also, the z-score in assay [8] was 0.348 (inactive); in [12], 0.428 (inactive); in assay [13], -0.578 (inactive); in assay [14], -0.52 (inactive); in [16], 0.702 (inactive).

Regarding `COc1c(C)cc(-c2cc3c(c(-c4ccccc4)n2)[Si](C(C)C)(C(C)C)O[C@H]3c2ccccc2)cc1C`, the composite z-score was -0.409 in [1]; -0.103 in assay [2]; -0.103 in assay [3]; 0.235 in assay [4]; 0.234 in assay [5]; -0.0051 in assay [6]. The composite z-score in assay [7] was -0.438; in assay [9] it was 0.291; in [10] it was 0.0373; in assay [11], 0.431; in assay [15], 0.0055; in assay [17], -0.166. In addition, the composite z-score in [18] is 0.37; in assay [19], 0.418; in [20], -0.0359. In addition, the z-score in assay [8] was 0.361 (inactive); in assay [12] it was -0.336 (inactive); in assay [13], -0.253 (inactive); in assay [14], 0.0998 (inactive); in assay [16], -1.1 (inactive).

For the molecule `CC(C)(C)OC(=O)CC[C@@]1(C(=O)N2CCOCC2)N=C(c2ccc(OCCCO)cc2)O[C@@H]1c1ccccc1N=[N+]=[N-]`, the composite z-score in [1] was found to be 0.0033; in assay [2], 1.13; in assay [3] it was 0.213; in assay [4], 0.883; in assay [5] it was 1.43; in [6], 1.75. Moreover, the composite z-score was determined as 1.29 in assay [7]; 1.57 in assay [9]; 0.142 in [10]; 1.53 in assay [11]; 3.67 in assay [15]; 0.0769 in assay [17]. Further, the composite z-score in assay [18] was 0.952; in [19], 1.06; in assay [20], 0.127. The z-score in assay [8] was 0.97 (inactive); in assay [12], 0.501 (inactive); in [13], -0.165 (inactive); in assay [14], 0.404 (inactive); in [16], 1.29 (inactive).

Turning to `CC(c1ccccc1)C(O)C1C=CC2C(=O)N(c3ccccc3)C(=O)C2N1Nc1ccccc1F` (stereo not given), the composite z-score in assay [1] was -0.0296; in assay [2], 0.267; in [3] it was 0.0786; in assay [4], 0.26; in [5], 0.917; in assay [6] it was 1.28. Besides, the composite z-score was 0.679 in assay [7]; 1.34 in assay [9]; -0.191 in assay [10]; 1.26 in assay [11]; 2.87 in assay [15]; 0.0841 in assay [17]. Moreover, the composite z-score in assay [18] is -0.138; in [19], 1.14; in assay [20] it was -0.0192. Also, the z-score in [8] is 0.985 (inactive); in [12], -1.11 (inactive); in assay [13] it was 1.15 (inactive); in assay [14] it was -1.99 (inactive); in assay [16], 0.198 (inactive).

As to `O=C1OCC=C[C@H]2OC34C=CCN(c5ccc(Cl)cc5)C(=O)[C@H]3N(CCCO)C(=O)[C@@H]4[C@@H]12` (stereo not given in full), the composite z-score was 0.768 in [1]; -0.38 in [2]; -0.0847 in assay [3]; -0.573 in [4]; -1.6 in assay [5]; 0.3 in assay [6]. In addition, the composite z-score in assay [7] is 1.41; in [9], -0.415; in assay [10], -0.277; in assay [11], 0.631; in [15] it was 2.56; in assay [17], -0.0783. Moreover, the composite z-score was -0.996 in assay [18], -0.478 in assay [19] and -0.28 in assay [20]. Further, the z-score in [8] was -0.0992 (inactive); in [12] it was 0.0783 (inactive); in assay [13] it was -0.252 (inactive); in [14], 0.0814 (inactive); in [16], 1.3 (inactive).
